Compound activity: PubChem, National Center for Advancing Translational Sciences (NCATS)
Compounds with a hit are over-represented: about 21% of the library has one in this group of screens.
Cycloheximide cs: affects cycloheximide protein synthesis inhibition readout, counter-screen; cell reporter, cycloheximide protein synthesis inhibition counterscreen; max response, %; actives 12% (n = 300,000); in the data active = max response mostly above about 13%, no sharp cut-off; inactive = mostly below about 14%; note: read at 38.3 µM for the half of the compounds with a filed dose
NS1 inh: influenza NS1 inhibition. Potency, µM (highest dose often 46.1 µM). actives 0.4% (n = 270,000); calls by dose curve; note: actives are rising curves; nearly all actives have a fitted effect of over 50% in size
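Growth recovery, yeast-based: influenza A NS1 expressed in S. cerevisiae causes slow growth, and suppressors are detected by OD600. The parent strain without NS1 is used as positive control.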
Shiga toxin inh: blocks Shiga toxin action in Vero cells | actives 9.2% (n = 290,000) | inhibition, % at 38.7 µM | Vero cells, Shiga toxin protein synthesis inhibition reporter; in the data active = inhibition mostly above about 28%, no sharp cut-off; inactive = mostly below about 43%
Pf growth 96h: inhibits malaria parasite growth, 96 h; P. falciparum luciferase reporter growth, 96 h; Potency, µM (doses to about 28.7 µM), actives largely listed as inhibitors; actives 6.9% (n = 320,000); AID 504834
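Readout is luminescence from an integrated firefly luciferase in P. falciparum. Red cells, 2% hematocrit and 0.05% parasitemia final, were cultured with compound through two parasite generations (96 hours) at 37 C, 5% CO2.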
Pf growth 48h: P. falciparum growth inhibition at 48 hours (one generation) | Potency, µM (doses to about 28.7 µM), most hits filed as inhibitors | AID 504832 | actives 5.9% (n = 310,000) | P. falciparum luciferase growth in erythrocytes, 48 h
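Luciferase-expressing P. falciparum in infected erythrocytes (2% hematocrit, 0.1% parasitemia final) in RPMI 1640/0.5% Albumax were exposed to compound for 48 hours at 37 C, 5% CO2; growth read as luminescence.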
Each line names hits and unclear results; the compound was inactive in the other large screens. Unless noted, calls come from the whole dose curve; as a rule, active = well fitted inhibition curve with a large enough effect; inconclusive = small, poorly fitted or top-dose-only effect, or another doubt; inactive = no such curve, though single readings can be large or run the other way.

Cc1ccc2c(n1)sc1c(N)ncnc12	none
CCc1c(C)nc(SCC(=O)N2CCCCC2CC)[nH]c1=O (configuration not stated)	Pf growth 48h 2.08µM
Cc1cc(N2C(=O)C(=O)/C(=C(/O)c3ccc(F)cc3)C2c2ccc(F)cc2)no1 (configuration not stated)	Pf growth 96h 0.83µM
COC(=O)c1nc(-c2ccc3c(n2)C(=O)C(N)=C(OC)C3=O)c(N)c(-c2ccc(OC)c(OC)c2O)c1C	NS1 inh inconclusive, Pf growth 96h inconclusive, Pf growth 48h 0.0928µM
Nc1c2c(nc3ccc(Br)cc13)N(c1ccccc1)CC2	Pf growth 96h inconclusive (no result: Pf growth 48h)
O=C(CNC(=O)C1CCCCC1)Nc1ccc(Cl)cc1	Cycloheximide cs 23.4, Shiga toxin inh 30.5
CCN(CC)S(=O)(=O)c1ccc2c(c1)CC(C(=O)N1CCCC1)N2C(C)=O (configuration not stated)	Pf growth 96h inconclusive
CC(OC(=O)CCOc1ccccc1)C(=O)Nc1ccc(Cl)cn1 (configuration not stated)	none
CC(=O)c1cccc(NC(=O)c2cc(S(=O)(=O)N3CCOCC3)cs2)c1	none
Cc1cc(C)nc(-n2ncc3c2CC(c2ccccc2C)CC3=O)n1 (configuration not stated)	Pf growth 96h 5.2µM, Pf growth 48h inconclusive
CC1CCN(C(=O)COC(=O)c2ccc(Br)o2)CC1	Cycloheximide cs 67, Shiga toxin inh 94 (no result: Pf growth 48h)
CC1(C)Cc2ccccc2-c2nnc(-c3cccnc3)n21	Pf growth 48h 2.3µM (no result: Pf growth 96h)
Cc1cc(C)c(C#N)c(OCC(=O)c2ccccc2)n1	Cycloheximide cs 39.4, Pf growth 48h inconclusive
CCN1CCN(Cc2nc3c(c(=O)n(C)c(=O)n3C)n2CCc2ccccc2)CC1	Pf growth 96h 12µM
COc1ccc(-c2ccc(-c3cc(=O)oc4cc(C)cc(C)c34)cc2)cc1	Shiga toxin inh active (no result: NS1 inh, Pf growth 96h, Pf growth 48h)
Cc1ccc(NC(=O)c2c(C(F)(F)F)nn(C)c2SCc2ccc(Cl)cc2)cc1C	Cycloheximide cs 22.1, Shiga toxin inh 46.0, Pf growth 96h inconclusive, Pf growth 48h inconclusive
O=C(CCN1C(=O)/C(=C/c2ccccc2Cl)SC1=S)NC1CCS(=O)(=O)C1 (configuration not stated)	Pf growth 96h inconclusive
Cc1ccc(S(=O)(=O)N(C)Cc2ccc(C(=O)NN=C(CC(C)C)CC(C)C)cc2)cc1	NS1 inh inconclusive, Pf growth 96h inconclusive
N#C/C(=C/c1ccc(OCc2ccc(C(=O)O)cc2)cc1)C(=O)Nc1ccccc1	none
O=c1[nH]c2ccccc2c2ccccc12	none
Cc1ccn2cc(-c3ccc(S(=O)(=O)N4CCOCC4)cc3)nc2c1	Cycloheximide cs 48, NS1 inh inconclusive
Cc1ccc(C)c2c(SC(C)C(=O)NCc3ccco3)nc(-c3ccccc3)nc12 (configuration not stated)	none
CN(C)C(=S)c1ccccc1	none
CCCCNc1ncnc2c1cnn2-c1ccc(C)cc1C	Cycloheximide cs 15, Pf growth 96h inconclusive, Pf growth 48h inconclusive
O=C(Nc1ccc(S(=O)(=O)N2CCCC2)cc1)c1ccc(OCC2CCCO2)cc1 (configuration not stated)	Pf growth 96h inconclusive, Pf growth 48h inconclusive
Cn1c(SCC(=O)NCC2CCCO2)nc2c(c1=O)SCC2 (configuration not stated)	none
c1ccc(CNc2nc(N3CCN(Cc4ccccc4)CC3)nc3ccccc23)cc1	Pf growth 96h inconclusive, Pf growth 48h 5.2µM
O=C(Nc1ccc(C(=O)NN2C(=O)c3ccccc3C2=O)cc1)c1ccccc1	none (no result: NS1 inh)
Cc1cccc(NC(=O)[C@H](NC(=O)[C@@H]2Cc3ccccc3CN2)c2ccccc2)c1	Cycloheximide cs 26.3, Pf growth 96h inconclusive
COc1ccc(NC(=O)Nc2ccc(OC)cc2)cc1	Cycloheximide cs 22, Shiga toxin inh 67 (no result: Pf growth 48h)
N#C/C(=C\c1ccc(N2CCOCC2)cc1)c1ccccc1	Cycloheximide cs 51, Shiga toxin inh 19
O=C(N/N=C/c1ccccc1C(F)(F)F)c1ccc2nc[nH]c2c1	Cycloheximide cs 48.6, Shiga toxin inh 29.0, Pf growth 48h inconclusive
O=c1cc(-c2ccc(O)cc2)oc2ccccc12	Cycloheximide cs 37, Shiga toxin inh 55
COc1cccc(Nc2ccc(C(=O)O)cc2[N+](=O)[O-])c1	none
Cc1ccc(C)c(N2CN(Cc3cccnc3)CNC2=S)c1	none
Cn1cc(S(=O)(=O)N2CCOCC2)cc1C(=O)Nc1ccc(Cl)cc1	Shiga toxin inh 38.6, Pf growth 96h 7.38µM
Cc1cccc(NC(=O)CSc2nnc(NC(=O)C3CC3)s2)c1C	none
O=C(CSc1ccc(Cl)cc1)NC(=O)NCc1ccco1	none (no result: NS1 inh)
Cc1cccc(NC(=O)CSc2ccc(-c3ccc4c(c3)OCO4)nn2)c1C	none
COc1cc(C(N)=O)cc(Br)c1OCc1ccccc1	none
COc1cc(NC(=O)CCc2nnc3ccc(N4CCCC4)nn23)cc(OC)c1OC	Pf growth 96h inconclusive, Pf growth 48h inconclusive
Cc1ccc2c(c1)c1c3n2CCN(CCC(=O)O)C3CCC1 (configuration not stated)	none
c1ccc2c(c1)oc1c(NCCCN3CCOCC3)ncnc12	none
CNS(=O)(=O)c1cc(NC(=O)c2cccc3cccnc23)ccc1C	none
O=c1[nH]c2ccccc2c2cn(-c3ccccc3)nc12	Cycloheximide cs 18, Shiga toxin inh 61, Pf growth 96h inconclusive
Cc1ccc(NC(=O)Nc2c(C)n(C)n(-c3ccccc3)c2=O)cc1	none
O=C(N/N=C/c1ccccc1C(=O)O)c1ccccc1Br	none (no result: NS1 inh)
COCCCN1C(=O)c2ccc(C(=O)NCc3ccco3)cc2C1=O	Cycloheximide cs 29
CCCCN(CCCC)CC(O)COc1ccc(Br)cc1 (configuration not stated)	Pf growth 96h 3.3µM, Pf growth 48h 3.7µM
CCc1ccc(C(=O)NCC2COc3ccccc3O2)o1 (configuration not stated)	Cycloheximide cs 23, Shiga toxin inh 57
